Bioassay records as filed in PubChem BioAssay.
RORgamma inh = ROR gamma (mouse) transcription inhibition. Drosophila S2 Gal4-RORgamma UAS-luciferase reporter, 20 h. Potency, µM (titrated, usually from 53.6 µM), for inactives: at the highest dose activity change, negative = inhibition, most hits filed as inhibitors. hit rate 5.4% among 310,000. AID 2551; further: nearly all actives have a fitted effect of over 60% in size
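Read-out: Photinus luciferase luminescence; inhibitors lower reporter signal. Insect Schneider cells with Gal4-ROR gamma fusion under metallothionein promoter, UAS reporter; 700 uM final copper sulfate induction, 20 hr, ambient temperature.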
ALOX12 inh = inhibitors of human 12S-lipoxygenase ALOX12 | purified 12hLO, xylenol orange hydroperoxide absorbance | AID 1671190 | P18054 | hit rate 1.1% among 580,000 | Potency, µM (doses to about 108 µM), for inactives: top-dose activity change, negative = inhibition, most hits filed as inhibitors
Target sequence (P18054 whole entry, looked up): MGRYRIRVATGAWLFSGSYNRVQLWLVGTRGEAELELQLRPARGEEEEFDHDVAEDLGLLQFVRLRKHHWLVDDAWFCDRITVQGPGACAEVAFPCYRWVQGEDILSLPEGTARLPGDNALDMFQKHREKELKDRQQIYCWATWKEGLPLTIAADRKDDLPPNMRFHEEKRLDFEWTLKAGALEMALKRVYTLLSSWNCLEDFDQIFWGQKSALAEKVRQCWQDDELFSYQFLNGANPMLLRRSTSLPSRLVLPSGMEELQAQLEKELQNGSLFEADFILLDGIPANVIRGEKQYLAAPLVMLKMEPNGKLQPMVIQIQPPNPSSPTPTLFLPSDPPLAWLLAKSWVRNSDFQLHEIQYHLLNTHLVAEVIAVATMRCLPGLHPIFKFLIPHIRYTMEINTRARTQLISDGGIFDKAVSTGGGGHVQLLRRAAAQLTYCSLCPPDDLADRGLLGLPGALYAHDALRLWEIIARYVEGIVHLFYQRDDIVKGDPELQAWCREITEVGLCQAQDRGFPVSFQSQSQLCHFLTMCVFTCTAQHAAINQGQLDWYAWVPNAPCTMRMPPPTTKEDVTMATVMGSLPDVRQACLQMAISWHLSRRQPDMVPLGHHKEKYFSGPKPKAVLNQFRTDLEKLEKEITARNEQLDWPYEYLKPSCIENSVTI
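Hydroperoxide product was detected by ferrous iron/xylenol orange as the 573 to 405 nm absorbance ratio. Arachidonic acid at 40 uM (final) was turned over for 30 min at room temperature by 150 nM human 12hLO, pH 7.0 Hepes buffer, after 15 min compound preincubation.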
VP16 counter = Gal4-VP16 reporter inhibition counter-screen | Drosophila S2 Gal4-VP16 UAS-luciferase, luminescence, 20 h | Potency, µM (series often up to 53.6 µM), for the others: at the highest dose activity, negative = inhibition, usual class: inhibitors | hit rate 3.5% among 310,000 | AID 2546;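 further: Gal4-VP16 expression switched on by copper sulfate through the metallothionein promoter; nearly all actives have a fitted effect of over 50% in size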
DT40 TDP1 no CPT = qHTS for Inhibitors of human tyrosyl-DNA phosphodiesterase 1 (TDP1): qHTS in cells in absence of CPT; Potency, µM (series often up to 46.2 µM), for the others: at the top dose activity change, negative = growth inhibition, most hits filed as inhibitors; DT40 Tdp1-/- hTDP1 cells, no CPT, ATP luminescence, 48 h; hit rate 15% among 420,000; AID 686978, 2013; further: nearly all actives have a fitted effect of over 55% in size
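Chicken DT40 Tdp1-/- cells complemented with human TDP1, screened without camptothecin (DMSO vehicle only), 400 cells/well. Compounds pin-transferred, cells incubated at 37 °C for at least 48 hr. Growth read as ATP-dependent luminescence (CellTiter-Glo, 30 min at RT).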
ELG1 DNA repair = inhibitors of ELG1-dependent DNA repair in HEK293T cells; HEK293T ELG1-luciferase reporter, luminescence, 16 h; DNA damage induced by 5-fluorouridine; Potency, µM (top dose mostly 46.1 µM), for the others: at the highest dose activity change, negative = inhibition, most hits filed as inhibitors; hit rate 2.3% among 330,000; AID 504467; further: nearly all actives have a fitted effect of over 55% in size
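Cells (2,000 per well) received 5-fluorouridine plus test compound or DMSO and were incubated 16 hr at 37 °C, 5% CO2. Luciferase activity was read by luminescence 30 min after ONE-Glo addition; signal suppression marked inhibition of damage-induced ELG1 function.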
TDP1 cell CPT = DT40-hTDP1 cell growth loss with CPT; chicken DT40 Tdp1-/-;hTDP1 cells + 20 nM CPT, ATP luminescence, 48 h; Potency, µM (highest dose often 46.2 µM), for inactives: at the highest dose activity change, negative = growth inhibition, actives largely listed as inhibitors; hit rate 12% among 420,000; AID 686979; further: nearly all actives have a fitted effect of over 55% in size
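Chicken DT40 Tdp1-/- cells stably complemented with human TDP1 were seeded at 400 cells/well in medium containing 20 nM camptothecin, exposed to pin-transferred compounds, and grown at 37 °C for at least 48 hr. Viability was read as ATP luminescence.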
* = called active by the depositor; ? = inconclusive; . = not tested or not shown; [ ] = remark or other dose. This is a sample that favours compounds with a hit; in the whole collection about 15% have one here. The call rests on the fitted dose curve; in most records, active means well fitted curve in the direction sought with a large enough effect; inconclusive means small, poorly fitted or top-dose-only effect, or another doubt; inactive means no such curve, though single readings can be large; an effect the other way counts as inactive or inconclusive. On the % scale 0 is the no-effect control and ±100 the full control effect; potency means the concentration at half of the fitted maximal effect.

SMILES	RORgamma inh	ALOX12 inh	VP16 counter	DT40 TDP1 no CPT	ELG1 DNA repair	TDP1 cell CPT
CC1Cc2ccccc2N1S(=O)(=O)c1cccs1 (centres undefined)	30.6%	-26.9%	-7.1%	16.4µM*	-6.5%	20.6µM*
CC(C)CC(=O)/C=C/n1c(=S)oc2ccccc21	-96.1%	9.8%	11.2µM*	2.31µM*	?	3.26µM*
CC(=O)N1CCN(S(=O)(=O)c2cccc(C(=O)NC3CCCC(C)C3C)c2)CC1 (centres undefined)	.	-6.8%	.	?	.	-26.1%
Cc1ccc(S(=O)(=O)c2nnn3c2nc(Nc2ccc(C(C)C)cc2)c2sccc23)cc1C	.	0.0%	.	4.61µM*	.	4.11µM*
O=C(COC(=O)c1ccccc1OCC(=O)Nc1ccc(Br)cc1)Nc1ccccc1	34.2%	-5.0%	?	?	11.0%	?
O=C(Nc1cccc(-c2cccc(Cl)c2)c1)C1CCN(Cc2nccs2)CC1	.	3.1%	.	5.8µM*	.	9.2µM*
CCCCc1ccc(NC(=O)CN(C)CC(=O)Nc2ccccc2Cl)cc1	-0.4%	79.7%	0.2%	23.1µM*	?	?
COc1ccccc1NS(=O)(=O)c1cc(NC(=S)NCCN2CCOCC2)ccc1N1CCOCC1	21.1%	50.1µM*	12.9%	?	?	?
O=C(NCc1ccccc1Cl)c1cc2cccc3c2n1CCS3	.	-25.5%	.	?	.	23.1µM*
CCc1ccc(NC(=O)C2CC3CCCC(C2)C3=O)cc1 (centres undefined)	.	-3.5%	.	.	.	.
CNc1nc2c(c(=O)[nH]c(=O)n2C)n1CCCc1ccccc1	-12.9%	8.7%	11.1%	6.3%	?	30.8%
CCOc1ccc2[nH]c(=O)c(C(c3nnnn3CC3CCCO3)N3CCc4ccccc4C3)cc2c1 (centres undefined)	13.5%	-17.7%	-1.7%	23.1µM*	-29.9%	16.4µM*
Cc1cccc(NC(=O)CN2CCN(C(=O)c3ccc(OCc4cn5ccccc5n4)cc3)CC2)c1C	.	10.9%	.	9.2µM*	?	18.4µM*
COc1ccc(NC(=S)NC2CC3CCC2C3)c(OC)c1 (centres undefined)	5.01µM*	0.0%	11.2µM*	-21.7%	9.5%	-5.7%
COc1ccc(CN(C(=O)c2ccc(C#N)cc2)C(C)C2CC2)cc1 (centres undefined)	.	-10.7%	.	.	.	.
CC(C)OC(=O)c1ccc(NC(=O)CSc2cn[nH]c(=O)n2)cc1	.	5.8%	.	.	.	.
CSCCC(NC=O)C(=O)NC(CC(C)C)C(=O)NC(Cc1ccccc1)C(=O)O (centres undefined)	-12.6%	.	-10.1%	-3.4%	.	-3.9%
CCn1cc(S(=O)(=O)N2CCC3(CC2)CC(N2CCOCC2)CCO3)cn1 (centres undefined)	.	32.7%	.	.	.	.
COc1cccc(S(=O)(=O)N2CC3(Cc4ccccc4C(=O)N3)C2)c1	.	10.9%[6.33 µM]	.	.	.	.
C=CCNC(=S)NNc1nc2sc3c(c2c(=O)[nH]1)CC(C)(C)OC3	5.62µM*	-25.4%	10µM*	?	-3.5%	20.9%
CC1CCN(C(=O)CSc2n[nH]c(-c3cc(Br)ccc3O)n2)CC1	.	31.6µM*	.	.	.	.
CC(=O)c1cccc(NC(=O)c2ccc(Cl)c(S(=O)(=O)N3CCOCC3)c2)c1	.	-23.4%	.	0.461µM*	.	?
CC/C=C(/C)C(=O)NCC(c1ccsc1)N(C)C (centres undefined)	.	-2.7%	.	.	.	.
COc1ccc(S(=O)(=O)NC2CCCCC2)c2cccnc12	.	28.2%	.	.	.	.
COC(=O)c1ccc2nc(-c3ccc(C#N)cc3)c(Cc3ccsc3)n2c1	.	?	.	23.1µM*	.	?
SMILES	RORgamma inh	ALOX12 inh	VP16 counter	DT40 TDP1 no CPT	ELG1 DNA repair	TDP1 cell CPT
O=c1c2ccccc2nc(-c2ccoc2)n1CCc1ccccc1	24.4%	?	6.8%	6.51µM*	?	7.31µM*
CCCN1CNc2c(c(=O)[nH]c(=S)n2CCc2cccc(Cl)c2Cl)C1	.	.	.	10µM*	.	?
CN1CCN(C2=Cc3ccccc3Sc3cc(F)ccc32)CC1	19.5%	?	-5.1%	22.4µM*	-10.4%	?
Cn1nc(C2CCN(C(=O)CCC3CCCC3)CC2)c2c1CCOC2	.	-5.2%	.	.	.	.
Cc1ccc(-c2nc3ccccc3nc2-c2ccccc2)cc1	?	0.0%	-7.5%	14.6µM*	-11.4%	?
CCOc1ccccc1CNC(=O)C1CCCN(c2nn3cc(-c4ccc(F)cc4)nc3s2)C1 (centres undefined)	.	27.9%	.	.	.	.
CS(=O)(=O)N(C1CCOCC1)C1CN(C(=O)c2n[nH]c3ccccc23)C1	.	40.8%	.	.	.	.
Cc1cc(=O)n(CC(=O)Nc2ccc(C(C)C)cc2)c(N2CCOCC2)n1	.	10.5%	.	.	.	.
Cc1cccn2c(=O)c3cc(C(=O)NC4CCCC4)c(=N)n(CC4CCCO4)c3nc12 (centres undefined)	12.7%	-27.9%	-4.9%	?	-19.8%	-20.2%
COc1ccc(OC)c(Nc2nc(N)c([N+](=O)[O-])c(NCc3ccccc3)n2)c1	-14.8%	285.1%	7.8%	?	?	?
O=C(CCCn1c(=S)[nH]c2ccccc2c1=O)NCCSCc1ccccc1	12.6µM*	0.1%	-5.1%[10 µM]	?	-24.7%	23.1µM*
O=C(Cn1c(=O)oc2cc(S(=O)(=O)N3CCCC3)ccc21)NCc1ccccn1	26.8%	13.8%	4.2%	-26.0%	?	0.9%
C/C(=N\NC(=O)c1ccc(O)cc1)c1cccc(NC(=O)c2ccccc2C)c1	-19.6%	-5.5%	-2.7%	23.1µM*	29.0%	?
C=CCC[C@@H](Cc1ccc(F)cc1)C(=O)OC[C@H](C)NC(=O)[C@@H](CC=C)CC(=O)N(CCO)Cc1ccccc1	.	-5.3%	.	20.6µM*	?	?
O=C1c2ccc(Cl)cc2S(=O)(=O)c2cccc(C(=O)N3CCN(c4ccc(Cl)cn4)CC3)c21	.	?	.	16.4µM*	?	13µM*
C=CCNC(=O)O[C@@H]1CC[C@]2(C)C(CC[C@@H](O)[C@H]2CC(=O)NCc2ccc3c(c2)OCO3)[C@]1(C)CO (some centres undefined)	.	8.2%	.	.	.	.
O=C(CN1C(=O)NC(c2ccc(Cl)cc2)C2=C1COC2=O)NC1CCCC1 (centres undefined)	.	25.2%	.	.	.	.
CC(=O)N1CC(n2cc(C(=O)NCC3CC3)nn2)C1	.	14.7%	.	.	.	.
COc1ccc2c(c1)CCN=C2C[C@H]1CN(C(=O)c2ccc(C#N)cc2)CC[C@H]1CC(=O)O	.	63.1µM*	.	.	.	.
Cc1ccc(-c2nc3ccc([N+](=O)[O-])cc3[nH]2)cc1	?	?	?	20.6µM*	?	?
CCOC(=O)N1CCC(N(CCOC)C(=S)Nc2cccc(SC)c2)CC1	20µM*	2.1%	4.0%[10 µM]	-11.8%	-12.5%	-23.9%
